Sampled rows, rich in hits. Any-hit rate of the full collection: about 2.6%.
Bim-Mcl-1 = inhibitors of Bim peptide binding to Mcl-1, primary screen, biochemical, bead-based flow cytometry, multiplex; Bim peptide-Mcl-1 binding; inhibition, % at 10 µM; 190,000 tested, 0.1% active; in the data active = inhibition above about 40%;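 also: 0% = no compound tracer wells and 100% = peptide blocker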
Target sequence (Q07820 whole entry, looked up): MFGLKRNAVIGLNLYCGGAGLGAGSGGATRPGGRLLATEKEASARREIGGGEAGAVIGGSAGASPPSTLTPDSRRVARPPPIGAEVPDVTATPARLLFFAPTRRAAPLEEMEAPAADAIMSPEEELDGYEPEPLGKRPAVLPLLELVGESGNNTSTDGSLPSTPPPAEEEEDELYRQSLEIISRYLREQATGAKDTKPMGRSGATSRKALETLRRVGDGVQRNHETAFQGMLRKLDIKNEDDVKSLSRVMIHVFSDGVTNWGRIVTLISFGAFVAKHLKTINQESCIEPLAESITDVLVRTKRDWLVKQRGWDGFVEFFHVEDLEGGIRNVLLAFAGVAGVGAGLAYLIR
eIF4E 4G PPI = eIF4E–eIF4G protein interaction inhibitors, primary screen, biochemical, uHTS, TR-FRET, eIF4GI fragment | Eukaryotic translation initiation factor 4E (Mus musculus) + Eukaryotic translation … | TR-FRET eIF4E-eIF4GI(517-606) binding, 2 h | inhibition, % at 21.7 µM | 220,000 tested, 0.37% active | AID 782, 2007;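 active = inhibition above about 30%, limit read from the data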;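 also: 0% = full FRET control wells and 100% = background wells lacking eIF4GI fragment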
MCL1-BIM inh = inhibitors of MCL1 binding to BIM-BH3, primary screen, biochemical, fluorescence polarization | AID 2057, 2009 | GST-MCL1 / FITC-Bim-BH3 fluorescence polarization | 320,000 tested, 0.68% active | inhibition, % at 10.9 µM | Induced myeloid leukemia cell differentiation protein Mcl-1 (Homo sapiens), Q07820;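 active = inhibition above the mean inhibition of all tested compounds plus 3 SD, set per campaign, cut at about 40% in these data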;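 also: 0% = DMSO wells and 100% = unlabeled Bim-BH3 peptide control; higher means more loss of mP so more displacement of Bim peptide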
Mcl1-Bid inh = Mcl-1/Bid binding inhibitors, primary screen, biochemical, TR-FRET, 1536-well. inhibition, % at 21.7 µM. Induced myeloid leukemia cell differentiation protein Mcl-1 (Homo sapiens), Q07820. AID 1021, 2008. TR-FRET Mcl-1/Bid-Dy647 peptide binding. 220,000 tested, 0.97% active;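 active = compounds that cut the binding signal by more than half at the single screening dose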;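 also: His-tagged Mcl-1 with europium anti-His antibody binding Bid BH3 peptide; 0% = Mcl-1 plus peptide wells and 100% = peptide-only wells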
14-3-3 Bad PPI = inhibitors of 14-3-3 zeta/Bad binding, primary screen, biochemical, TR-FRET, bovine 14-3-3 zeta. 14-3-3 protein zeta/delta (Bos taurus), P63103. TR-FRET 14-3-3zeta/Dy647-pBad peptide displacement, 1 h. inhibition, % at 21.7 µM. 220,000 tested, 0.71% active;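 active = inhibition above about 70%, limit read from the data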;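 also: 0% = full 14-3-3 plus peptide FRET controls and 100% = background without 14-3-3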
Target sequence (P63103 whole entry, looked up): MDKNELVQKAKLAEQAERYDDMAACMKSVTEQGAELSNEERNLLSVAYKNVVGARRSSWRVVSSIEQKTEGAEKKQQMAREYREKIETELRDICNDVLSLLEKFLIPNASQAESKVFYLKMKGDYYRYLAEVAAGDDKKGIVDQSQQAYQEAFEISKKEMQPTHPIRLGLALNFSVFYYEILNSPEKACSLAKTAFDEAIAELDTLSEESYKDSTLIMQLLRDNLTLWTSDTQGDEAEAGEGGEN
Mcl1 Noxa PPI = Mcl-1/Noxa binding inhibitors, primary screen, biochemical, TR-FRET, 1536-well; Induced myeloid leukemia cell differentiation protein Mcl-1 (Homo sapiens), Q07820; TR-FRET Mcl-1/Noxa peptide binding, 2 h; inhibition, % at 21.7 µM; 220,000 tested, 1.5% active; AID 1022, 2008;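 active = compounds that cut the protein-peptide binding signal by more than 50% relative to plate controls in a single-dose test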;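 also: His-tagged Mcl-1 with rhodamine Noxa BH3 peptide and terbium anti-His antibody; 0% = Mcl-1 plus Noxa peptide wells and 100% = peptide-only wells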
Numbers without * were called inactive; x = no result shown; [ ] = dose if it differs, or a comment.

SMILES	Bim-Mcl-1	eIF4E 4G PPI	MCL1-BIM inh	Mcl1-Bid inh	14-3-3 Bad PPI	Mcl1 Noxa PPI
Cc1cc(C)nc(NC(=O)c2c(F)c(F)c(F)c(C(=O)Nc3cc(C)cc(C)n3)c2F)c1	x	x	-5	x	x	x
Cc1ccc(-n2c(SCC(=O)N/N=C/c3c(C)nn(-c4ccccc4)c3C)nc3ccccc3c2=O)cc1	-3	4	14	53*	19	-27
[O-]c1c[n+](-c2ccc(-[n+]3cc([O-])on3)cc2)no1	3	15	23	-30	-8	57*
CN1C(=O)CSC1=S	x	x	8	x	x	x
O=[N+]([O-])c1ccc2c(c1)N([O-])C1(CCCCC1)[N+]2=O	x	5	x	-24	0	83*
CC1=C(C#N)c2nc(N)c(C#N)c(C)c2/C1=C\c1ccc(OCC(=O)O)c(Cl)c1	x	6	33	7	14	57*
COc1ccccc1/C=N/NC(=O)c1ccc(NC(=O)c2cccc([N+](=O)[O-])c2)cc1	-3	-1	10	-4	-7	11
CSc1nnc(-c2ccncc2)n1/N=C/c1cn(-c2ccccc2)nc1-c1ccc(Cl)cc1	x	-5	-11	-19	8	5
CCOC(=O)c1sc2nc3c(SCCC(=O)O)cc(C(=O)c4cc(OC)ccc4O)cn3c(=O)c2c1C	0	57*	x	85*	64	87*
NC(=O)[C@@H]1CCCN1Cc1c(C(=O)N2CCc3ccccc3C2)nc2ccc(Cl)cn12	x	x	43*	x	x	x
CC1OC(OC2C(Oc3c(-c4ccc(O)cc4)oc4cc(O)cc(O)c4c3=O)OC(COC3O[C@@H](C)[C@H](O)[C@@H](O)C3O)C(O)C2O)C(O)C(O)C1O (some centres not stated)	x	x	1	x	x	x
Oc1ccc(Nc2nc(NCC3CCCO3)c3ccccc3n2)cc1 (configuration not stated)	0	6	x	-32	13	55*
CCOc1ccc(OCCCC(=O)O)cc1	-1	-4	3	-31	-8	-13
CCc1nnc(NC(=O)c2cc(-c3ccc(C)o3)nc3ccccc23)s1	x	x	13	x	x	x
CC1(C)COC(Cn2c3ccccc3c3ccccc32)O1 (configuration not stated)	x	0	9	-22	3	-7
CCn1c(=O)c2c(n3c(=S)[nH]nc13)-c1ccccc1CC21CCCCC1	-5	-1	-11	-70	-20	34
COc1nccnc1NS(=O)(=O)c1ccc(N=Cc2c(C)[nH]n(-c3ccc(C)c(C)c3)c2=O)cc1	0	4	3	12	5	13
NC(=S)N/N=C/c1ccc(C(F)(F)F)cc1	0	-17	11	-99	12	14
Cc1ccc(NC(=O)CSc2nnc3c(n2)[nH]c2ccccc23)cc1	x	x	2	x	x	x
CC1(C)CC(=O)C(/C=N/c2ccccn2)=C(O)C1	-4	0	3	-31	-4	-5
COc1ccc(CCNC(=O)c2ccc(S(=O)(=O)N3CCCCC3)cc2)cc1	x	x	2	x	x	x
Cc1ccc(F)cc1NC(=O)COC(=O)C1CCN(c2ccc(C(F)(F)F)cn2)CC1	x	x	-12	x	x	x
COc1ccc(Cl)cc1NC(=O)C(C)N1CCN(C/C=C/c2ccccc2)CC1 (configuration not stated)	-5	-5	3	51*	76*	28
Cc1ccc(-c2nc3c(c(=O)[nH]c(=O)n3Cc3ccccc3)n2C)o1	0	28	x	38	36	97*
Cc1occc1C(=O)N=Nc1c(O)[nH]c2ccc(Br)cc12	16	17	9	36	68	51*
SMILES	Bim-Mcl-1	eIF4E 4G PPI	MCL1-BIM inh	Mcl1-Bid inh	14-3-3 Bad PPI	Mcl1 Noxa PPI
COc1ccc2c(-c3ccccc3)cc(N3CCOCC3)nc2c1	-1	18	1	44	86*[fluorescence artefact?]	31
COc1ccc(/C=C(\C#N)C(=O)Nc2cccc3ncccc23)cc1OC	x	-3	18	-38	-1	55*
O=C(NC(=S)Nc1ccc2c(c1)C(=O)c1ccccc1C2=O)c1ccc(F)cc1	-2	-7	9	42	7	51*
C=CCn1c(SCC(=O)Nc2ccccc2C)nc2sc(C)c(C)c2c1=O	-6	1	-9	-9	-8	-4
COCCN1C(=O)C(=O)/C(=C(/O)c2ccc(S(=O)(=O)N3CCOCC3)cc2)C1c1cccc(Cl)c1 (configuration not stated)	x	4	-3	66*	21	40
CCn1c(SCC(=O)N2CCOCC2)nc2sc3c(c2c1=O)CCCC3	-2	-15	2	26	0	10
CN(C(=O)CC1C(=O)NCCN1Cc1cccc(C(F)(F)F)c1)C1CCOCC1 (configuration not stated)	x	x	19	x	x	x
CCN1C(=O)c2cccc3c(NC(=O)c4cccc(N5C(=O)CCC5=O)c4)ccc1c23	-2	-4	4	-1	16	11
COc1cc2[nH]c(=S)nc(NCCc3ccc(S(N)(=O)=O)cc3)c2cc1OC	38	0	11	-55	-10	59*
CN(C(=O)CN1CCCCCC1)c1c(N)n(Cc2ccccc2)c(=O)[nH]c1=O	x	x	-3	x	x	x
O=C1CN(C(=O)CNCc2ccccc2)c2ccccc2N1	x	-5	-3	69*	35	44
CCc1cccc(C)c1NC(=O)CN(C)Cc1ccccc1F	-3	16	-7	-10	-5	6
O=C(Nc1nccs1)c1cccc(N2C(=O)c3cccc4c([N+](=O)[O-])ccc(c34)C2=O)c1	0	-40	47*	101*	77*[fluorescence artefact?]	93*
COc1cc(CNc2ccccc2SC)ccc1O	-1	-8	10	-37	77*	22
Cc1c(NS(=O)(=O)c2cccc([N+](=O)[O-])c2)c(=O)n(-c2ccccc2)n1C	x	x	4	x	x	x
O=C(CN(C1CCCCC1)C1CCCCC1)N1CCc2ccccc2C1	1	10	-1	21	88*	18
CN(C)S(=O)(=O)Nc1ccccn1	x	55*	0	-22	4	1
Cc1ccn2c(Nc3ccc4c(c3)OCO4)c(-c3ccc(O)cc3)nc2c1	x	11	9	-98	2	51*
CCOc1ccc(S(=O)(=O)N2CCCCC2)cc1NC(=O)CN1C(=O)NC(C)(c2ccc(C)cc2)C1=O (configuration not stated)	x	x	16	x	x	x
COc1ccc(OCC(O)CN2CCN(Cc3ccc4c(c3)OCO4)CC2)cc1 (configuration not stated)	-1	-1	-1	-12	-14	24
CC1CC(C)CN(CCOc2cccc(Cl)c2Cl)C1 (configuration not stated)	-1	-4	5	39	52	22
CC(C)=CCc1c(O)cc2oc3c(CC=C(C)C)c(O)c(O)c(CC=C(C)C)c3c(=O)c2c1O	x	-14	13	-51	-2	60*

Assay outcomes: PubChem BioAssay, several laboratories
